From ChEMBL document CHEMBL2218924, “A broad activity screen in support of a chemogenomic map for kinase signalling research and drug discovery” (Biochem J, 2013) come the findings set out here.

The target of assay [1] is Death-associated protein kinase 1 (Homo sapiens) (UniProt P53355). Particulars: at 10 µM.
The target of assay [2] is Death-associated protein kinase 2 (Homo sapiens) (UniProt Q9UIK4). Particulars: at 1 µM.
Assay [3] has the same target. Conditions: at 10 µM.
The target of assay [4] is T1, Serine/threonine-protein kinase DCLK2 (Homo sapiens) (UniProt Q8N568).
T1 sequence (whole entry): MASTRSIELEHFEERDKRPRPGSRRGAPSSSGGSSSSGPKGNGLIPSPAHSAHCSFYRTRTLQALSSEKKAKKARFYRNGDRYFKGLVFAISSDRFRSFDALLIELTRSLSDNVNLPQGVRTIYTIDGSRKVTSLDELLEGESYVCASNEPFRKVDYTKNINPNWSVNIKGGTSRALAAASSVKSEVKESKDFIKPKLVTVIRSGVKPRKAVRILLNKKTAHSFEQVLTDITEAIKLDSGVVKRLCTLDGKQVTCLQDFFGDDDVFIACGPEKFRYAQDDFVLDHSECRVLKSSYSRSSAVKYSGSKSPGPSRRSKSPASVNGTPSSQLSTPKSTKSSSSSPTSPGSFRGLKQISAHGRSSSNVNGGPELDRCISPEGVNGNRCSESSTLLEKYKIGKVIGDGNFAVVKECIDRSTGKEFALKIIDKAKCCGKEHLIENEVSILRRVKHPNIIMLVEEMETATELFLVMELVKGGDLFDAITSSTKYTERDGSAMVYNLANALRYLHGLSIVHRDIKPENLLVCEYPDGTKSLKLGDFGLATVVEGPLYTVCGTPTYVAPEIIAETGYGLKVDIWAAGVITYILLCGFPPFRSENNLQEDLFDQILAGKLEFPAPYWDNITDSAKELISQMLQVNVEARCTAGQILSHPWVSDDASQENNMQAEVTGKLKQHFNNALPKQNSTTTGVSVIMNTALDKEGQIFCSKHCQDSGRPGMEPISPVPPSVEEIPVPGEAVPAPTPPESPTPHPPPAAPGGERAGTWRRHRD
Conditions: at 1 µM.

Assay [5] addresses T1, Serine/threonine-protein kinase DCLK2 (Homo sapiens). Conditions: at 10 µM.
For assay [6], the target named is T2, Discoidin domain-containing receptor 2 (Homo sapiens) (UniProt Q16832).
T2 sequence (whole entry): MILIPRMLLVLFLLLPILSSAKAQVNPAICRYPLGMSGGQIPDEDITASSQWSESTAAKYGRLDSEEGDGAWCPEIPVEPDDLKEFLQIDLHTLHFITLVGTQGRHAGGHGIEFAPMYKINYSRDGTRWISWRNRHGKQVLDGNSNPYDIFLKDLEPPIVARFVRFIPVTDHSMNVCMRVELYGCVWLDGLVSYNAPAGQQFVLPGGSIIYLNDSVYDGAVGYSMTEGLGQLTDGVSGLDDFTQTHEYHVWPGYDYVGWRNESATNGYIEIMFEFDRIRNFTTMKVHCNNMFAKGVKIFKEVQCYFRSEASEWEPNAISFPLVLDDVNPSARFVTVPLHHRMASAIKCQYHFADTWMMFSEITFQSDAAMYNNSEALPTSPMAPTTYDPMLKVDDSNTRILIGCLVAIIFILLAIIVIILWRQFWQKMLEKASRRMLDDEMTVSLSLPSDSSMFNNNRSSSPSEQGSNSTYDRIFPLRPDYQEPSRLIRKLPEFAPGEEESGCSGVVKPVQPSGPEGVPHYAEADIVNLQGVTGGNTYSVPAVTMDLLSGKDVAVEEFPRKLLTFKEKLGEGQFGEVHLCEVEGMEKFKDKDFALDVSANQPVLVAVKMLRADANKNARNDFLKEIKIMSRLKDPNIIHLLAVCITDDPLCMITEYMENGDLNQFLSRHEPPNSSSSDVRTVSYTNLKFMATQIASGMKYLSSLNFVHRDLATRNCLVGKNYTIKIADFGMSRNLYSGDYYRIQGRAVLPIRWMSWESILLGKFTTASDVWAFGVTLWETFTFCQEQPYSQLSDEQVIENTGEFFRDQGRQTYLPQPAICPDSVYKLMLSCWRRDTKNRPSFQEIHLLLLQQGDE
Particulars: at 1 µM.

Assay [7] concerns the target T2, Discoidin domain-containing receptor 2 (Homo sapiens). Particulars: at 10 µM.
Assay [8] concerns the target T3, Myotonin-protein kinase (Homo sapiens) (UniProt Q09013).
T3 sequence (whole entry): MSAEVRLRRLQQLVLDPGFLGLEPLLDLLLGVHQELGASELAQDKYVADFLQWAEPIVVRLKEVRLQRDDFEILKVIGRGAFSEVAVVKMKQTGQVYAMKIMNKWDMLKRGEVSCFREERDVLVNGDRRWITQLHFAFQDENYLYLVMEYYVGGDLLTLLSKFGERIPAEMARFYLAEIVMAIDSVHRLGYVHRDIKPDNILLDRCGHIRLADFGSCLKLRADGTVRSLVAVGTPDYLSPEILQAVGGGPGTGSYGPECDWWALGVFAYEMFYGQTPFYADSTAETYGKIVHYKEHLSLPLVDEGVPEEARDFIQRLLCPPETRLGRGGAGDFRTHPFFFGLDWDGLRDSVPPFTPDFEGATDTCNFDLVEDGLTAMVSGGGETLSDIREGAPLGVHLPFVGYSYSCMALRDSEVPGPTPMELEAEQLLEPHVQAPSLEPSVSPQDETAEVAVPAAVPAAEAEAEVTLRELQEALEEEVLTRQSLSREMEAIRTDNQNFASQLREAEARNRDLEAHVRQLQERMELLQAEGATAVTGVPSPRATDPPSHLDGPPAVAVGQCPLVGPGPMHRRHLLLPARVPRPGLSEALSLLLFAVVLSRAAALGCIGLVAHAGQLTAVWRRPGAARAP
Particulars: at 1 µM.

The target of assay [9] is T3, Myotonin-protein kinase (Homo sapiens). Particulars: at 10 µM.
Assay [10] has as its target T4, Serine/threonine-protein kinase 17A (Homo sapiens) (UniProt Q9UEE5).
T4 sequence (whole entry): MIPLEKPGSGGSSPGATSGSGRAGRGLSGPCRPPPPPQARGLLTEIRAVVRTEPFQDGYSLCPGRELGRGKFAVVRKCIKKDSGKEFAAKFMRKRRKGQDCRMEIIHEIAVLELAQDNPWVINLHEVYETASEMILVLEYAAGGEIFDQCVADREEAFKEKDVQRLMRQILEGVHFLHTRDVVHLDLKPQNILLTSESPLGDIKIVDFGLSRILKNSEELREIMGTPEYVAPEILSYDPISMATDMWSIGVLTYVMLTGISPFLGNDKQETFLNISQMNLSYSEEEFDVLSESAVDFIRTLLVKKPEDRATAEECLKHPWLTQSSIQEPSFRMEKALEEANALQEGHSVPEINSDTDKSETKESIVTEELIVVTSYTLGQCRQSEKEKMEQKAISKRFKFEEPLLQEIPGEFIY
Conditions: at 1 µM.

The target of assay [11] is T4, Serine/threonine-protein kinase 17A (Homo sapiens). Conditions: at 10 µM.
For assay [12], the target named is T5, Dual specificity tyrosine-phosphorylation-regulated kinase 2 (Homo sapiens) (UniProt Q92630).
T5 sequence (whole entry): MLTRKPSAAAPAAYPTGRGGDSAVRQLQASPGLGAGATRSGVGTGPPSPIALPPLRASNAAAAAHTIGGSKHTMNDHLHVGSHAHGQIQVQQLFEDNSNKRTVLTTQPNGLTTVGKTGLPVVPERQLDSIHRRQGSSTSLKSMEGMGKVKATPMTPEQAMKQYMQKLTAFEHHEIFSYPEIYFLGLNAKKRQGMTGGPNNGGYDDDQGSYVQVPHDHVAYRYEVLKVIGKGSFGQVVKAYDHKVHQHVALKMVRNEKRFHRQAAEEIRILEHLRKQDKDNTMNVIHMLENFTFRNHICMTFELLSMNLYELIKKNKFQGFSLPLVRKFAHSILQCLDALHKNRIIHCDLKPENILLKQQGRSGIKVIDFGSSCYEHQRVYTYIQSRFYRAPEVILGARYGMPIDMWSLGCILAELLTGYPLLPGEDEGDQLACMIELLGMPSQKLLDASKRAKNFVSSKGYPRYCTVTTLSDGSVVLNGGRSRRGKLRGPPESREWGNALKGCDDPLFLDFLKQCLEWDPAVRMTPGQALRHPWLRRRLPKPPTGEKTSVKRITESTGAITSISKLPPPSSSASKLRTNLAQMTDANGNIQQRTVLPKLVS
Conditions: at 1 µM.

Assay [13] has as its target T5, Dual specificity tyrosine-phosphorylation-regulated kinase 2 (Homo sapiens). Conditions: at 10 µM.
In assay [14] the target is Epidermal growth factor receptor (Homo sapiens) (UniProt P00533). Particulars: at 1 µM.
Assay [15] shares this target. Particulars: at 10 µM.
In assay [16] the target is T6, Ephrin type-A receptor 1 (Homo sapiens) (UniProt P21709).
T6 sequence (whole entry): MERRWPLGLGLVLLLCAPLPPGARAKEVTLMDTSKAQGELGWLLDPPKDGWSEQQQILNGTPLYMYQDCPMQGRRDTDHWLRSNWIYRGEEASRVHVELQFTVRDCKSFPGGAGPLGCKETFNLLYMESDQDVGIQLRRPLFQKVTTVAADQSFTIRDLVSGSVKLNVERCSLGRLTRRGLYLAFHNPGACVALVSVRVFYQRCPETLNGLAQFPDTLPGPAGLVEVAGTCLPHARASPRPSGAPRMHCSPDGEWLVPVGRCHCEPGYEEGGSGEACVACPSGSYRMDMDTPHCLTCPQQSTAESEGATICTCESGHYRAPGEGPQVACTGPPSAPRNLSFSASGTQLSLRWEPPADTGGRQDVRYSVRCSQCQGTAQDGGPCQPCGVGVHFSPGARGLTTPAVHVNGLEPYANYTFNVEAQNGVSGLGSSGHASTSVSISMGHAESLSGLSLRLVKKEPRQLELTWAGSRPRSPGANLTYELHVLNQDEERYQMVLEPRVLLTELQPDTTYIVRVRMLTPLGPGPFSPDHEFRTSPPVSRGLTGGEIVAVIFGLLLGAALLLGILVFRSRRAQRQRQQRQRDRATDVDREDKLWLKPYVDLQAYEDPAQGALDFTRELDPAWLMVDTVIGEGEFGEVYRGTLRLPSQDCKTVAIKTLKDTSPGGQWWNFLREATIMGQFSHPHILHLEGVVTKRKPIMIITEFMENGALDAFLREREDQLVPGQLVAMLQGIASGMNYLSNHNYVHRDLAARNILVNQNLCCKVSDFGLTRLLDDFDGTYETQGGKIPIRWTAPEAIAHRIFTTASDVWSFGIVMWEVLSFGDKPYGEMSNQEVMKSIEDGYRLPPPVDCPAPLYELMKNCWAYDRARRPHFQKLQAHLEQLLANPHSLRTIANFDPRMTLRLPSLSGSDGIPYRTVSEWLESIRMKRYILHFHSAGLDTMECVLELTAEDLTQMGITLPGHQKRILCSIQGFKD
Particulars: at 1 µM.

In assay [17] the target is T6, Ephrin type-A receptor 1 (Homo sapiens). Particulars: at 10 µM.
Assay [18] deals with Ephrin type-A receptor 2 (Homo sapiens) (UniProt P29317). Conditions: at 1 µM.
Assay [19] shares this target. Conditions: at 10 µM.
Assay [20] addresses T7, Ephrin type-A receptor 3 (Homo sapiens) (UniProt P29320).
T7 sequence (whole entry): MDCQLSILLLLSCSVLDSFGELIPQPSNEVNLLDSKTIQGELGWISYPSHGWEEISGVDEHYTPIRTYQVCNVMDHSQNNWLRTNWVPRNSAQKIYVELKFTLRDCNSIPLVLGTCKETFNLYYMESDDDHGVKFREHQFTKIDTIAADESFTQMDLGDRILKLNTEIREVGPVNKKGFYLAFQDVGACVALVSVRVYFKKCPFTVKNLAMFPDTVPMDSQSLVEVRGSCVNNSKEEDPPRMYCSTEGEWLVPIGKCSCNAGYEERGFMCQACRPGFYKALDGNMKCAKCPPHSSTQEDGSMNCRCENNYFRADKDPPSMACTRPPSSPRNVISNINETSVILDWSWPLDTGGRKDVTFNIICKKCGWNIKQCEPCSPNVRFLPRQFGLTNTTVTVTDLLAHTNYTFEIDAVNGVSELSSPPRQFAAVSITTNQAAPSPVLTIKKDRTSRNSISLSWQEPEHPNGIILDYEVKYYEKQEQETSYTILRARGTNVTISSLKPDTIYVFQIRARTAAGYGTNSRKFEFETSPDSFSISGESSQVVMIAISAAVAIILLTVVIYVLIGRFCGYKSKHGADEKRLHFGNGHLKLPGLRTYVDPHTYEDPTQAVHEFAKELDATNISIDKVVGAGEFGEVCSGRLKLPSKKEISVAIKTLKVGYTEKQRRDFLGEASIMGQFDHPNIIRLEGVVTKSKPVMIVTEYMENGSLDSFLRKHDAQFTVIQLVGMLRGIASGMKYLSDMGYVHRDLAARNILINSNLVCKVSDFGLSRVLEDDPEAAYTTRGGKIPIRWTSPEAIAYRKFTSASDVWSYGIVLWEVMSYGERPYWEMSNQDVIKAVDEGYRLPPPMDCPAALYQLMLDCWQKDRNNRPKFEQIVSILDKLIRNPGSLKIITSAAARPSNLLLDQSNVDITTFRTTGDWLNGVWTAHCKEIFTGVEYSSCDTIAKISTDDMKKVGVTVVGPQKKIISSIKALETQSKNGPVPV
Particulars: at 1 µM.

Sequence of Death-associated protein kinase 2 (Homo sapiens) (Q9UIK4 whole entry, looked up): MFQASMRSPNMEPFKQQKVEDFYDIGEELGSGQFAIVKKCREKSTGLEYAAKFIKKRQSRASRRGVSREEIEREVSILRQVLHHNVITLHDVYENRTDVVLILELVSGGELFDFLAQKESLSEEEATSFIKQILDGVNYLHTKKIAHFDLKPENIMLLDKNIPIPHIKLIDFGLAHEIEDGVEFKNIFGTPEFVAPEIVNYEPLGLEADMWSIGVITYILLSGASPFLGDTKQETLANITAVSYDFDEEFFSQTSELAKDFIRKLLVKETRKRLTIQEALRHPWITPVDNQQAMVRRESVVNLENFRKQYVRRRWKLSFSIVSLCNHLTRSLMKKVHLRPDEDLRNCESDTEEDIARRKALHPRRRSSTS
Sequence of Ephrin type-A receptor 2 (Homo sapiens) (P29317 whole entry): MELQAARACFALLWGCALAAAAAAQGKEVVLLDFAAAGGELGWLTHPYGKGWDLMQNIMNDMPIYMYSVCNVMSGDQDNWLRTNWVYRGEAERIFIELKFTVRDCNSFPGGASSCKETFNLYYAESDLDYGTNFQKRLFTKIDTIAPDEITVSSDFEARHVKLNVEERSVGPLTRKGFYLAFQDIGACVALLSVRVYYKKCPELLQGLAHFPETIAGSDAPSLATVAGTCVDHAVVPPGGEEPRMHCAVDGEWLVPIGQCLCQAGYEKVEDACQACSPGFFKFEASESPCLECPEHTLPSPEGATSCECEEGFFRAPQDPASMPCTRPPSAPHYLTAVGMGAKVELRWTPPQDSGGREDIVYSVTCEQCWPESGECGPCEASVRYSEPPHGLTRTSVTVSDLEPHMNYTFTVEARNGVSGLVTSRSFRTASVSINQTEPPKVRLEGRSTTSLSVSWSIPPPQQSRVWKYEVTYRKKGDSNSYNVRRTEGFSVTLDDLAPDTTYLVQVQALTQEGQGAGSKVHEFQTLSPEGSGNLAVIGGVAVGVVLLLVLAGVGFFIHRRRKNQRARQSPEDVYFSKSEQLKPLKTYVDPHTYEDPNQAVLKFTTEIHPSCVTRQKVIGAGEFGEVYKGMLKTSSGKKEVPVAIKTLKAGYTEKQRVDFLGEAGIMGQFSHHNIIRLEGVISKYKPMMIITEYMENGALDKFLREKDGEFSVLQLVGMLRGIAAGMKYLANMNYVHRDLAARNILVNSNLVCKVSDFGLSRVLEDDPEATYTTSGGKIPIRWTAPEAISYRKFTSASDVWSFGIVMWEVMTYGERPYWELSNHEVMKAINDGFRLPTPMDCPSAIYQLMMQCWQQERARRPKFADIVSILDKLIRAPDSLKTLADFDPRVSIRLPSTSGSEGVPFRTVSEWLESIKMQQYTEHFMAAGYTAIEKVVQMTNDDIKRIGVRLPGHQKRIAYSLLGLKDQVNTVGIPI
Sequence of Epidermal growth factor receptor (Homo sapiens) (P00533 whole entry): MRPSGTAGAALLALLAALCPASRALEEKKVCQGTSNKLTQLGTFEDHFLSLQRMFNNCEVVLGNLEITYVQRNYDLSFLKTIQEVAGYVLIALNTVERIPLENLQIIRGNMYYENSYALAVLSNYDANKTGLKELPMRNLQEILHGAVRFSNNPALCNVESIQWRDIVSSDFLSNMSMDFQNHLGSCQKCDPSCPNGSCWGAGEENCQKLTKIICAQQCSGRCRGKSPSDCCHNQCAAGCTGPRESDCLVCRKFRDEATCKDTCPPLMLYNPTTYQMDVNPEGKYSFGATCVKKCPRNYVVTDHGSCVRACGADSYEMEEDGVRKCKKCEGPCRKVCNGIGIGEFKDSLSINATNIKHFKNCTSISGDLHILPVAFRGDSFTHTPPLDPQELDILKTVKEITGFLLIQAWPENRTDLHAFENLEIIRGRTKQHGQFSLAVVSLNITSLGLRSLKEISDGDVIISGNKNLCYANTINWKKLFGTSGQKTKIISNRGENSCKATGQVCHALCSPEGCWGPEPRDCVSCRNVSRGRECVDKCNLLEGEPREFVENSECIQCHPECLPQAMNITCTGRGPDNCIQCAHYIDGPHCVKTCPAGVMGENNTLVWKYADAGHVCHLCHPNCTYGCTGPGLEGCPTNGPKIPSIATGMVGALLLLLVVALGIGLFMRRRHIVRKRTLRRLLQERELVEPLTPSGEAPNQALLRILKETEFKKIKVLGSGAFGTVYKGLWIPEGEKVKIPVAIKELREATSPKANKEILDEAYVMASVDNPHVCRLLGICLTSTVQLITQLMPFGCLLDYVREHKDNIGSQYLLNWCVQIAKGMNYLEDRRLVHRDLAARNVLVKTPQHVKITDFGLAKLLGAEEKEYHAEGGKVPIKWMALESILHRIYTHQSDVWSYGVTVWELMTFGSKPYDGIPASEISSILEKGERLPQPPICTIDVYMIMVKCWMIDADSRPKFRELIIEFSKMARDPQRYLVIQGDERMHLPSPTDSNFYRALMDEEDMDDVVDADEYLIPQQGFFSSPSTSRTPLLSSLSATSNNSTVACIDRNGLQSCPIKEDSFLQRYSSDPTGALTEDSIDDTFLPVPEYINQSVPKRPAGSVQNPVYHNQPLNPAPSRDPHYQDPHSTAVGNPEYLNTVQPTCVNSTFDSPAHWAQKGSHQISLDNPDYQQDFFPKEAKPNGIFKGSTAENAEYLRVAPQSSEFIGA
Sequence of Death-associated protein kinase 1 (Homo sapiens) (P53355 whole entry, looked up): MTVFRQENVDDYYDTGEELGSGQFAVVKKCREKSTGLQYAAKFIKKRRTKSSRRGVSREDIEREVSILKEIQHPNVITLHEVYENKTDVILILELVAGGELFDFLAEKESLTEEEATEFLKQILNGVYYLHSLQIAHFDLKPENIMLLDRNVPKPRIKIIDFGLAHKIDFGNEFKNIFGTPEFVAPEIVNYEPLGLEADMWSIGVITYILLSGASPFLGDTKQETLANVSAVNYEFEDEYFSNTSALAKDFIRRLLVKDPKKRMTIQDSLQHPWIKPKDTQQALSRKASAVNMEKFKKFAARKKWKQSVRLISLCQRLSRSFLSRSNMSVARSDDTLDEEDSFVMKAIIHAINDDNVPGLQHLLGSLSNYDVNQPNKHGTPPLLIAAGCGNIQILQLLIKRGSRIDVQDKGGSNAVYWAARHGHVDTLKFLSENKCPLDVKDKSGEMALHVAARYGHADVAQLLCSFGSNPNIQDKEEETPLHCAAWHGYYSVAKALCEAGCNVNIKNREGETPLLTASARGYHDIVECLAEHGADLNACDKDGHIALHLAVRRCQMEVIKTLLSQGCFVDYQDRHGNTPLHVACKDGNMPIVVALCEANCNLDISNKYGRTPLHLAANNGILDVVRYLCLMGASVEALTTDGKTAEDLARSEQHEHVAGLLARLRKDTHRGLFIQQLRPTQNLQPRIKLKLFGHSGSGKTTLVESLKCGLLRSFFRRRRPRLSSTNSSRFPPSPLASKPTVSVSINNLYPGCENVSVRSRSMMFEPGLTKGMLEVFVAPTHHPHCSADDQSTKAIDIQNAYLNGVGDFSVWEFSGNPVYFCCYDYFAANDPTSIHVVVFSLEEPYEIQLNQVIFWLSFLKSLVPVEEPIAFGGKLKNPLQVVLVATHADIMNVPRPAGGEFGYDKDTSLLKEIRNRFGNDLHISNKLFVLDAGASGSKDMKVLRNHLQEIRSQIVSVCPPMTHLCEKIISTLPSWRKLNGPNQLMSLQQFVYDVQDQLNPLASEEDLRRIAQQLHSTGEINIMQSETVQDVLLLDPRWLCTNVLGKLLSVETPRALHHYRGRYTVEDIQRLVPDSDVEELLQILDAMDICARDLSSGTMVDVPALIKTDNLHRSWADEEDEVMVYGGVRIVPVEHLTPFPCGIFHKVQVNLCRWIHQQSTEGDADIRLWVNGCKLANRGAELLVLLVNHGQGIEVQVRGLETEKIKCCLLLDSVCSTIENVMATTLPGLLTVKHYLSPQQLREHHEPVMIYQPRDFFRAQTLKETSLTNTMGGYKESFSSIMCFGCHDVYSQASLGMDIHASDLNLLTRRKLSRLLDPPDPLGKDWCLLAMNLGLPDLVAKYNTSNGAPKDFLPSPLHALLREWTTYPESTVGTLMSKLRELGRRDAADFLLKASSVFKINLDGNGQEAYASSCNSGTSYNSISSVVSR

As for `NC(=O)c1ccc2[nH]c(-c3ccc(Oc4ccc(Cl)cc4)cc3)nc2c1`, the residual activity (usually the signal under treatment as a percentage of the control signal) is 98% in assay [1]; 101% in [2]; 102% in assay [3]; 111% in [4]; 182% in assay [5]; 98% in assay [6]. Moreover, the residual activity stood at 102% in assay [7]; 107% in assay [8]; 83% in [9]; 58% in [10]; 42% in assay [11]; 87% in assay [12]. Also, the residual activity in assay [13] is 53%; in [14], 111%; in [15], 115%; in [16], 96%; in assay [17], 85%; in assay [18], 100%. For the same compound, the residual activity in assay [19] came to 116%; in assay [20], 100%.
Regarding `Nc1ccc2ncnc(NCCc3ccc(Oc4ccccc4)cc3)c2c1`, the residual activity in assay [1] was 75%; in [2], 105%; in [3] it was 100%; in assay [4] it was 110%; in [5], 87%; in assay [6], 91%. In addition, the residual activity in assay [7] is 90%; in assay [8], 98%; in assay [9] it was 86%; in [10], 62%; in assay [11] it was 48%; in [12] it was 103%. In addition, the residual activity in assay [13] was determined as 92%; in assay [16], 107%; in [17] it was 87%; in [18] it was 98%; in assay [19], 91%; in assay [20], 95%.
